tested on: HFF; test: cell viability relative to DMSO control; higher = less cytotoxic; details: 1 µM; 72 h
Method: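 Single-dose cytotoxicity screen of the MMV Pandemic Response Box at 1 uM on human foreskin fibroblasts (HFF), 72 h at 37 C. Viability measured by MTT (OD 550 nm) and normalised to the DMSO control (% survival).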

Row | SMILES | cell viability [%]
1 | OB1OCc2cc(Cl)ccc21 | 68.1
2 | Cc1ccc(Oc2ccccc2-c2csc(N=C3NCCCN3)n2)c(C)c1 | 68.5
3 | N#Cc1cc([N+](=O)[O-])ccc1Oc1ccccc1Cl | 72.5
4 | CC(C)(C)NC(=O)N[C@H](C(=O)N1C[C@H]2[C@@H]([C@H]1C(=O)NC(CC1CCC1)C(=O)C(N)=O)C2(C)C)C(C)(C)C (stereo not given in full) | 63.4
5 | O=C1CCC(N2C(=O)c3ccccc3C2=O)C(=O)N1 (stereo not given) | 59
6 | O=C(/C(=C/c1ccc(Cl)cc1Cl)n1ccnc1)c1ccc(Cl)cc1 | 74.8
7 | NC(=O)[C@@H]1CC[C@@H]2CN1C(=O)N2OS(=O)(=O)O | 69.1
8 | CCCCCCCCC(CP(=O)(O)C(C)N)C(=O)O (stereo not given) | 61.8
9 | CC(C)(C)NC(=O)[C@@H]1CN(Cc2cnc3occc3c2)CCN1C[C@@H](O)C[C@@H](Cc1ccccc1)C(=O)N[C@H]1c2ccccc2C[C@H]1O | 72.6
10 | CO/N=C(\C(=O)N[C@@H]1C(=O)N2C(C(=O)OCOC(=O)C(C)(C)C)=C(/C=C\c3scnc3C)CS[C@H]12)c1csc(N)n1 | 66
11 | C=C(C)n1c(=O)n(Cc2ccccc2C)c2ccccc21 | 63
12 | O=C(CSc1nnc(Br)n1-c1ccc(C2CC2)c2ccccc12)Nc1ccc(C(=O)O)cc1Cl | 66.5
13 | CN1CCN(Cc2ccc(-c3cnc4[nH]cc(-c5ccc6[nH]ccc6c5)c4c3)cc2)CC1 | 75.3
14 | CCNC(=O)Nc1cn2c(-c3ncc(CC)cn3)cc(-c3cccnc3)cc2n1 | 71.6
15 | CN(C)CCNC(=O)c1cccc2cccnc12 | 61.2
16 | Cc1nc(N(C)C(=O)Cc2ccc(-c3ccccn3)cc2)sc1S(N)(=O)=O | 66.3
17 | O=S(=O)(NCB(O)O)c1cc2c(Cl)ccc(Cl)c2s1 | 68
18 | CCCCOC(=O)Nc1cc2nc(C3CCCCC3)[nH]c2cc1N(CC)CC | 72.1
19 | O=C(Nc1ccccc1)N(Cc1cc(Br)ccc1O)c1ccc(F)cc1 | 67.1
20 | O=c1oc2ccc(Br)cc2cc1CSc1ncc[nH]1 | 74.7

Row | SMILES | cell viability [%]
21 | NC[C@H]1O[C@H](O[C@H]2[C@H](O)[C@@H](O[C@H]3O[C@H](CO)[C@@H](O)[C@H](N)[C@H]3O)[C@H](N)C[C@@H]2N)[C@H](N)C[C@@H]1O | 68.2
22 | [N-]=[N+]=N[C@H]1C[C@H](n2ccc(=O)[nH]c2=O)O[C@@H]1CO | 69.1
23 | COc1ccc2c(c1)cc(CNC(=O)c1cc3ccccc3o1)n2CC(=O)O | 62.5
24 | Cc1nc(Nc2ccc(F)cc2)nc(N2CCc3ccccc3C2C)c1C (stereo not given) | 65.9
25 | CC(C)N(c1cc(-c2ccccc2)sc1C(=O)O)C(=O)[C@H]1CC[C@H](C)CC1 | 67.5
26 | O=c1ccc2ncc(=O)n3c2n1CC3CN1CCC(NCc2cc3c(cn2)OCCC3)CC1 (stereo not given) | 60
27 | O=C(O)c1ccccc1Sc1ncnc2sc3c(c12)CCC3 | 67.7
28 | C/C(=N\NC(=O)C1CC1c1ccccc1)c1ccc(NC(=O)c2ccco2)cc1 (stereo not given) | 60
29 | O=C(O)c1ccc(-c2ccc(O[C@H]3O[C@H](CO)[C@@H](O)[C@H](O)[C@@H]3O)cc2)cc1 | 63.9
30 | Nc1nc(=O)[nH]cc1F | 64.8
31 | CC[C@@H]1C(=O)OC[C@@H]1Cc1cncn1C | 62.8
32 | O=[N+]([O-])c1cn2c(n1)OC[C@@H](OCc1ccc(OC(F)(F)F)cc1)C2 | 64.4
33 | O=C(O)CCNC(=O)c1ccccc1 | 66.9
34 | Clc1cc(Cl)c2c(c1)CCc1ccccc1C2n1ccnc1 (stereo not given) | 80.7
35 | CCCCCOc1ccc(/C=C2\Oc3c(ccc(O)c3O)C2=O)c(O)c1 | 69.6
36 | CC(C)CCN1C(=O)C(C2=NS(=O)(=O)c3cc(NS(C)(=O)=O)ccc3N2)=C(O)[C@@H]2[C@H]3CC[C@H](C3)[C@@H]21 | 67.8
37 | CCc1cc(O)c(Oc2cccnc2N)cc1F | 65.5
38 | Oc1cc(-c2cccc3ccccc23)[nH]n1 | 66.8
39 | CONC(=N)c1ccc(-c2ccc(-c3ccc(C(=N)NOC)cc3)o2)cc1 | 63.9
40 | Nc1nc2c(ncn2COC(CO)CO)c(=O)[nH]1 | 68.6

Reference: the supplement of paper PMC10941209
